Columns and labels:
Assay type in all cases: functional
[1] = target: Solute carrier family 2, facilitated glucose transporter member 1 (Homo sapiens) (UniProt P11166); test: ST_JUDE_LEISH: Cytotoxicity at 2uM final concentration against transgenic Leishmania Mexicana promastigotes LmGLUT1 that are glucose transport deficient and complemented with the human glucose transporter GLUT1. Activity is measured by DNA content using SYBR green in vitro
[2] = target: Hexose transporter 1 (Plasmodium falciparum) (UniProt O97467); test: ST_JUDE_LEISH: Cytotoxicity at 2uM final concentration against transgenic Leishmania Mexicana promastigotes LmPfHT that are glucose transport deficient and complemented with the Plasmodium falciparum hexose transporter. Activity is measured by DNA content using SYBR green in vitro
[3] = target: Glucose transporter (Leishmania mexicana) (UniProt O61059); test: ST_JUDE_LEISH: Cytotoxicity at 2uM final concentration against transgenic Leishmania Mexicana promastigotes LmGT2 that are glucose transport deficient and complemented with the L. Mexicana glucose transporter 2. Activity is measured by DNA content using SYBR green in vitro

Solute carrier family 2, facilitated glucose transporter member 1 (Homo sapiens), sequence (P11166 whole entry): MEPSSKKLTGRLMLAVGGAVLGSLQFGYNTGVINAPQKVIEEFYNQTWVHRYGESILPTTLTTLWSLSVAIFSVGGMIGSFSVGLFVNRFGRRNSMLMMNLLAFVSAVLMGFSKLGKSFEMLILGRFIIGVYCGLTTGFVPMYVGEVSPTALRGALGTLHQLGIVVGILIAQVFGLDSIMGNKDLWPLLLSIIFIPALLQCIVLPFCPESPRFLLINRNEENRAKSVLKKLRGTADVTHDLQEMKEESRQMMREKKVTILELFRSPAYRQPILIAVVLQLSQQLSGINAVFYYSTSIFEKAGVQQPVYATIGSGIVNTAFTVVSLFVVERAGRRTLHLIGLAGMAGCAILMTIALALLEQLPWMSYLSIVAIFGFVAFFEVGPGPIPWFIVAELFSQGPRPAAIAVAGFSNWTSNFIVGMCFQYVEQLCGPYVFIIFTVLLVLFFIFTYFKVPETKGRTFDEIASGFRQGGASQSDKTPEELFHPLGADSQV

Structure (SMILES) | inhibition [1] [%] | inhibition [2] [%] | inhibition [3] [%]
CCN(CC)CCCC(C)Nc1ccnc2ccc(-c3ccccc3)cc12 (centres undefined) | -0.2 | -0.17 | 1.04
O[C@H]1[C@H](OCc2ccc(-c3ccccc3)cc2)CC[C@@H]1N1CCCCC1 | 0.73 | 1.54 | 8.6
Cc1cccc2nc(-c3ccc(-c4ccc(CN5CCN(c6ccc(C#N)cn6)CC5)cc4)s3)[nH]c12 | 5.16 | 6.3 | -0.38
Cc1nc2nc(N)nc(N)c2c(C)c1Cc1ccc([N+](=O)[O-])cc1 | 5.73 | 3.25 | -0.24
Cc1cc(Cc2ccc(S(=O)(=O)c3cc4c(cc3O)CCN(C)CC4)cc2)ccc1Cl | -0.06 | 2.07 | 0.31
CCc1nc(N)nc(N)c1CCCOc1ccccc1Cl | 3.15 | 2.69 | -0.4
CN(CCCNC(=S)NC12CC3CC(CC(C3)C1)C2)CCCNc1ccnc2cc(Cl)ccc12 | -1.07 | 0.09 | 1.25
O=C(Nc1cccc(C(F)(F)F)c1)Nc1cc(F)c(F)cc1Cl | 1.86 | 1.72 | 2.36
Cc1cc(NC(=O)NCCN2CCC(NS(=O)(=O)c3ccccc3Cl)C2)c2ccccc2n1 (centres undefined) | -2.1 | 1.02 | 8.99
O=C(Nc1cccc(Cl)c1Cl)Nc1ccnc2ccccc12 | 7.59 | 7.42 | 5.95
COc1ccc(C(=O)NC2CCN(c3ccnc4cc(Cl)ccc34)C2)cc1 (centres undefined) | 1.59 | 1.83 | 0.51
CCOCc1cn(CC(=O)c2ccc(-c3ccccc3)cc2)c(C)nc1=N | -1.07 | -0.82 | -0.84
O=C(Nc1ccccc1)N(Cc1ccc(-c2ccc(CNC3CCCC3)cc2)cc1)C1CCN(Cc2ccccc2)CC1 | 4.17 | 3.43 | 2.32
CCOC(=O)C1=C(C)NC(Cn2ccnc2)=C(C(=O)OCC)C1c1ccc(C(C)(C)C)cc1 (centres undefined) | 2.7 | 2.73 | 2.07
CS(=O)(=O)CCNc1nccc(N2CCc3ncnc(Nc4ccc(OCc5cccc(F)c5)c(Cl)c4)c3C2)n1 | -1.94 | -1.97 | -1.99
CCOC(=O)NC1=NC(C)(C)N(OCc2ccc(Cl)c(Cl)c2)C(NC(=O)OCC)=N1 | 3.54 | 2.08 | 2.54
Cc1cccc(C)c1C1CCN(CCCCNC(=O)c2cc3ccccc3[nH]2)CC1 | 1.79 | 0.17 | 0.3

Structure (SMILES) | inhibition [1] [%] | inhibition [2] [%] | inhibition [3] [%]
CC(=O)N1N=C(c2cccs2)Sc2c1nc(-c1ccc(Cl)cc1)n2C(C)=O | 11.9 | 12.2 | 11.9
O=C(NCCN1CCCCC1)c1ccc(CNC(=O)c2ccc(O)c(-c3cccc(C(F)(F)F)c3)c2)cc1 | 4.42 | 3.09 | 3.27
COCCNCc1ccc(-c2cccc(CNc3ccc(OC)cc3)c2)cc1 | 11.3 | 8.16 | 5.16
CC(C)NCc1cccc(-c2ccc(NC(=O)c3ccc(C#N)cc3)cc2)c1 | 14.9 | 12.1 | 10
COc1cc2nc(N(C)CC3COc4ccccc4O3)nc(N)c2cc1OC (centres undefined) | 3.64 | 1.69 | -0.97
COc1cccc(C(=O)Nc2ccc(Nc3nc(C)cc(N(C)C)n3)cc2)c1 | 12.8 | 9.13 | 7.09
COc1ccc2cc(CNCCCCCCNCc3ccc4cc(OC)ccc4c3)ccc2c1 | 107 | 107 | 103
COc1cc(C(=O)NCc2nn(CCN3CCC(N4CCCC4)CC3)cc2-c2ccc(Cl)c(Cl)c2)cc(OC)c1OC | -2.77 | 3.08 | 3.75
COc1ccc(CCN(C)CCCOc2ccc(NC(=O)COc3cccc4sc5ccccc5c(=O)c34)cc2)cc1OC | -2.54 | -2.87 | -0.2
O=C(O)CCc1ccc(-c2c[nH]c3ncc(-c4ccc5ncccc5c4)cc23)cc1 | 10.2 | 8.63 | 5.55
CN1CCC(C(=O)Nc2cccc(-c3cccc(-c4nc5cc(F)ccc5[nH]4)c3)c2)CC1 | 4.7 | 5.02 | 6.69
COc1cc(NC(=O)CCCCCCCN2CCN(C)CC2)c2ncccc2c1 | 5.39 | 3.78 | 1.09
CC(C)(C)c1ccc2[nH]c(-c3ccc(/C=C/C(=O)NCc4cccc(C(F)(F)F)c4)cc3)nc2c1 | 3.32 | 5.66 | 2.22
CC(C)(C)c1ccc(NC(=O)c2ccc(CN3CCCN(CC4CCCCC4)CC3)cc2)cc1 | 3.27 | 1.6 | 5.35
CN1CCCC(CN2CCN(Cc3ccc(-c4ccc(-c5nc6cc(F)ccc6[nH]5)cc4)cc3)CC2)C1 (centres undefined) | 2.18 | 4.45 | 2.38
COc1ccc(S(=O)(=O)NCC2CCCN(CCCCCNC(=O)/C=C/c3ccc(Cl)c(Cl)c3)C2)cc1 (centres undefined) | 0.97 | 0.66 | 3.47

Source: ChEMBL document CHEMBL3433997, “St. Jude Leishmania screening dataset” (2016)
